Assay results: PubChem BioAssay (NCATS)
Inconclusive results are not listed. A call without a number means that no potency is given here. A number with no mark means an inactive call. Activity calls are given as the source filed them. Calls come from the whole dose curve; as a rule, active = well fitted curve in the direction sought with a large enough effect; inconclusive = small, poorly fitted or top-dose-only effect, or another doubt; inactive = no such curve, though single readings can be large; an effect the other way counts as inactive or inconclusive.

Tests used:
[1] = molecular target: Rap guanine nucleotide exchange factor 3 (Homo sapiens) (UniProt O95398); test: Confirmatory qHTS for antagonist of cAMP-regulated guanine nucleotide exchange factor 3 (EPAC1) (AID 1645880); note: nearly all actives have a fitted effect of over 55% in size; note: potency is the fitted concentration of half-maximal effect
Rap guanine nucleotide exchange factor 3 (Homo sapiens), sequence (O95398 whole entry, looked up): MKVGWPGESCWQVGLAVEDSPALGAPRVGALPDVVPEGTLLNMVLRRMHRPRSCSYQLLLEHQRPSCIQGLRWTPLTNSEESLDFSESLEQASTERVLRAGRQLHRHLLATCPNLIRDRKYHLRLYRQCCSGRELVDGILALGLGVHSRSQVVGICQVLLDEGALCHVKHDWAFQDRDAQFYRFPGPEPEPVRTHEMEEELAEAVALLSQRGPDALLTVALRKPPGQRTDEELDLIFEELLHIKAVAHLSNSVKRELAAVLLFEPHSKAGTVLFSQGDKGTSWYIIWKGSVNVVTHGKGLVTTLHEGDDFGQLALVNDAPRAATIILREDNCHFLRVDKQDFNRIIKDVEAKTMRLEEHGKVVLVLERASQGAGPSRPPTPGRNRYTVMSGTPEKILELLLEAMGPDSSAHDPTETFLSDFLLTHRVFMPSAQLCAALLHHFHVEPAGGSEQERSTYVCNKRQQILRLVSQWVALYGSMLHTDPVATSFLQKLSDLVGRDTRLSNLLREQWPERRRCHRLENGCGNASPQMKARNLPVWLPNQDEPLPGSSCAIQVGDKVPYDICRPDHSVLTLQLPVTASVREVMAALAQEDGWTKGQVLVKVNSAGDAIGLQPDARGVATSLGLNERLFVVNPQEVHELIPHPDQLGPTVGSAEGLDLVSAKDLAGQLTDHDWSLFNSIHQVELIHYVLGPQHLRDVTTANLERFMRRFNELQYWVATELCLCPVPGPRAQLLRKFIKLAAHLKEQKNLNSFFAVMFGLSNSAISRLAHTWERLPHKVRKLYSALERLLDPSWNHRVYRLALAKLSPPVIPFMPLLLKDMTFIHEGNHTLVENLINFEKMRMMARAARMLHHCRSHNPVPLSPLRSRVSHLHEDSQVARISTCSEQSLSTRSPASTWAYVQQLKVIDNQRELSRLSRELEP
In short: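 Nucleotide exchange uses 100 nM EPAC1, 250 nM RAP1B-BODIPY-GDP and 50 uM GDP, with compounds in a concentration-titration series. After 5 min at room temperature, fluorescence (480 nm ex/540 nm em) is read every 5 min for 30 min. Data are normalized to control ATA and DMSO.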

[2] = molecular target: Rap guanine nucleotide exchange factor 3 (Homo sapiens) (UniProt O95398); test: Confirmatory qHTS for agonist of cAMP-regulated guanine nucleotide exchange factor 3 (EPAC1) (AID 1645881); note: nearly all actives have a fitted effect of over 75% in size; note: potency is the fitted concentration of half-maximal effect;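 for activation: EPAC1 catalysed release of BODIPY-GDP from Rap1B seen as fluorescence loss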
[3] = molecular target: Rap guanine nucleotide exchange factor 4 (Homo sapiens) (UniProt Q8WZA2); test: Confirmatory qHTS for agonist of cAMP-regulated guanine nucleotide exchange factor 4 (EPAC2) (AID 1645884);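 note: nucleotide exchange releases bodipy-GDP from Rap1 and this lowers its fluorescence; nearly all actives have a fitted effect of over 65% in size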; note: potency is the fitted concentration of half-maximal effect
Rap guanine nucleotide exchange factor 4 (Homo sapiens), sequence (Q8WZA2 whole entry, looked up): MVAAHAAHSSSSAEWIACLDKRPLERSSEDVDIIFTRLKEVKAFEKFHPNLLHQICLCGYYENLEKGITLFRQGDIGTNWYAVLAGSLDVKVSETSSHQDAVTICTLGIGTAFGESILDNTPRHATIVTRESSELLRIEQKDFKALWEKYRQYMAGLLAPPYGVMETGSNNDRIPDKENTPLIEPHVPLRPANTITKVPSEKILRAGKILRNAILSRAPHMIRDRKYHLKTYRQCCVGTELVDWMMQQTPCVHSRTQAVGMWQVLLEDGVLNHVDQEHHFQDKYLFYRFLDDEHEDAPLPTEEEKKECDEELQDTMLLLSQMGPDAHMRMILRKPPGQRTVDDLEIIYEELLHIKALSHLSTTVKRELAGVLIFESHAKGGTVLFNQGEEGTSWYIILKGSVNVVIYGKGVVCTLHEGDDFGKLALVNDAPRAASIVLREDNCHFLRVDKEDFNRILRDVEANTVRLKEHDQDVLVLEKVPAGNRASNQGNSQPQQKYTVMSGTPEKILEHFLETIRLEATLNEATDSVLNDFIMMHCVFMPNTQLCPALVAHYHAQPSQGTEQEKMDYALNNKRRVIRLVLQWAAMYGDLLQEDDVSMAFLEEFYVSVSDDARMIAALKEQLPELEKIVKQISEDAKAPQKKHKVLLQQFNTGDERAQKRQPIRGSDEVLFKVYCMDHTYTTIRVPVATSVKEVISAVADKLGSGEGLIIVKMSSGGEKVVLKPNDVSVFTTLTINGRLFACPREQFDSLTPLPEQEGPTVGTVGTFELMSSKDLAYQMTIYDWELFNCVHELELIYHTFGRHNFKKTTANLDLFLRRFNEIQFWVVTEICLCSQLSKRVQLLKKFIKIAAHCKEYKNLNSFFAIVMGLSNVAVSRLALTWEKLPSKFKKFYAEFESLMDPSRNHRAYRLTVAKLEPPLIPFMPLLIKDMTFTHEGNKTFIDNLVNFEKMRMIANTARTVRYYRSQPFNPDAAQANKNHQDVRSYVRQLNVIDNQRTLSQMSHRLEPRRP

[4] = molecular target: Rap guanine nucleotide exchange factor 4 (Homo sapiens) (UniProt Q8WZA2); test: Confirmatory qHTS for antagonist of cAMP-regulated guanine nucleotide exchange factor 4 (EPAC2) (AID 1645885); note: nearly all actives have a fitted effect of over 25% in size; note: potency is the fitted concentration of half-maximal effect
[5] = molecular target: Rap guanine nucleotide exchange factor 3 (Homo sapiens) (UniProt O95398); test: Counterscreen qHTS for antagonist of cAMP-regulated guanine nucleotide exchange factor 3 (EPAC1) (AID 1645888);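 note: fluorescence loss as bound BODIPY-GDP is released from Rap1B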
In short: (§1)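 Measured: fluorescence of BODIPY-GDP bound to Rap1B, which falls as exchange proceeds. Conditions include 50 uM competing GDP, 5 and 30 min reads, and a later cAMP challenge for antagonist detection.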

[6] = molecular target: Rap guanine nucleotide exchange factor 3 (Homo sapiens) (UniProt O95398); test: Counterscreen qHTS for agonist of cAMP-regulated guanine nucleotide exchange factor 3 (EPAC1) (AID 1645889); note: nearly all actives have a fitted effect of over 40% in size
In short: as §1

Row | Compound | Potency [1] | Potency [2] | activation [3] | Potency [4] | activity change, negative = inhibition [5] | activation [6] | Potency [3] | Potency [5] | Potency [6] | outcome [4]
1 | CCN(CC)c1ccc(C(=O)OCC(=O)NCC2CCCO2)cc1 (centres undefined) | inactive | inactive | 4.19% [at 17.1 µM, percent relative to cAMP agonist control] | inactive | -1.2% [at 30.8 µM] | 25.8% [at 30.8 µM] |  |  |  | 
2 | COc1cccc(C(c2nnnn2-c2c(C)cccc2C)N2CCN(C/C=C/c3ccccc3)CC2)c1OC (centres undefined) | inactive | inactive |  | inactive |  |  | inactive | inactive | inactive | 
3 | N=C1/C(=C\c2ccc(OC(=O)c3ccccc3Cl)cc2)C(=O)N=C2SC(N3CCOCC3)=NN12 | 19 µM (active) | inactive |  | inactive |  |  | inactive | inactive | inactive | 
4 | CCC(Oc1ccccc1)C(=O)Nc1cc(Cl)ccc1-n1cncn1 (centres undefined) | inactive | inactive |  | 47.8 µM (active) |  |  | inactive | inactive | inactive | 
5 | COc1ccc(C(=O)N2CCc3cc(OC)c(OC)cc3C2c2ccc(OC)c(OC)c2)cc1 (centres undefined) | inactive | inactive | 5.17% [at 17.1 µM, percent relative to cAMP agonist control] | inactive | -5.18% [at 30.8 µM] | 15.1% [at 30.8 µM] |  |  |  | 
6 | COc1ccc(/C=C2\SC(=S)N(NS(=O)(=O)c3ccc(C)cc3)C2=O)c(OC)c1 | 14.1 µM (active) | inactive | 6.75% [at 17.1 µM, percent relative to cAMP agonist control] | inactive | 7.67% [at 30.8 µM] | 20% [at 30.8 µM] |  |  |  | 
7 | CSCCC(NS(=O)(=O)c1ccc2c(c1)oc(=O)n2C)C(=O)NC1CCCc2ccccc21 (centres undefined) | inactive | inactive |  | inactive |  |  | inactive | inactive | inactive | 
8 | CC(=O)c1c(C(C)=O)c(C)n(-c2nc(-c3ccccc3)c(C)s2)c1C | inactive | inactive |  | inactive |  |  | inactive | inactive | inactive | 
9 | Cn1cc(C(=O)N/N=C/C2=C(N3CCOCC3)C(=C\c3ccccc3)/CC2)ccc1=O | inactive | inactive | -0.586% [at 17.1 µM, percent relative to cAMP agonist control] | inactive | -15% [at 30.8 µM] | 5.8% [at 30.8 µM] |  |  |  | 
10 | Cc1ccccc1OCCC(=O)OCC(=O)N1CCN(S(=O)(=O)c2ccc(Cl)cc2)CC1 | inactive | inactive | 7.52% [at 17.1 µM, percent relative to cAMP agonist control] | inactive | -4.15% [at 30.8 µM] | 26.1% [at 30.8 µM] |  |  |  | 
11 | CC1=C(C(=O)NC2CCC(C)CC2)C2(CCC(C)CC2)OC1=O (centres undefined) | inactive | inactive | 1.07% [at 17.1 µM, percent relative to cAMP agonist control] | inactive | -11.5% [at 30.8 µM] | -0.546% [at 30.8 µM] |  |  |  | 
12 | COC(=O)c1ccccc1NC(=O)CN1C(=O)COc2ccc(Cl)cc21 | inactive | inactive |  | inactive |  |  | inactive | inactive | inactive | 
13 | O=C(COC(=O)c1cccc(-n2cnnn2)c1)c1ccc(F)cc1 | inactive | inactive | 8.21% [at 17.1 µM, percent relative to cAMP agonist control] | inactive | -3.01% [at 30.8 µM] | 4.41% [at 30.8 µM] |  |  |  | 
14 | CCc1nc2c(OCCOc3ccc(F)cc3)cccn2c1N(C)C(=O)c1ccc(OC)cc1 | inactive | inactive | 3.55% [at 17.1 µM, percent relative to cAMP agonist control] | inactive | -15.6% [at 30.8 µM] | 11.5% [at 30.8 µM] |  |  |  | 
15 | CCC(C(=O)OC)n1c(-c2ccccc2)nc2ccccc2c1=O (centres undefined) | inactive | inactive |  | 19 µM (active) |  |  | inactive | inactive | inactive | 
16 | CCOc1ccc(/C=C/C(=O)c2cc(Br)ccc(=O)c2O)cc1 | 33.8 µM (active) | inactive |  | inactive |  |  | inactive | inactive | inactive | 
17 | C=CCc1c(C)c(C#N)c2nc3ccccc3n2c1N1CCCCC1 | inactive | inactive |  | inactive |  |  | inactive | inactive | inactive | 
18 | Cc1sc2ncnc(N3CCCC(C)C3)c2c1C (centres undefined) | inactive | inactive |  | inactive |  |  | inactive | inactive | inactive | 
19 | COc1cc(OC)nc(Oc2cccc(Cl)c2C)n1 | inactive | inactive |  | inactive |  |  | inactive | inactive | inactive | 
20 | CCOC(=O)/C(C#N)=C/c1ccc(N2CCCCC2)cc1 | inactive | 56.2 µM (active) | 7.82% [at 17.1 µM, percent relative to cAMP agonist control] | inactive | -1.56% [at 30.8 µM] | 18.2% [at 30.8 µM] |  |  |  | 
21 | O=C(CN(c1ccc(Cl)c(C(F)(F)F)c1)S(=O)(=O)c1ccccc1)N1CCc2ccccc2C1 | inactive | inactive |  | inactive |  |  | inactive | inactive | inactive | 
22 | COc1ccc(C(=O)Nc2cccc(/C=C(\CCC(=O)O)c3nc4ccccc4s3)c2)cc1 | 21.3 µM (active) | inactive |  | inactive |  |  | inactive | inactive | inactive | 

Row | Compound | Potency [1] | Potency [2] | activation [3] | Potency [4] | activity change, negative = inhibition [5] | activation [6] | Potency [3] | Potency [5] | Potency [6] | outcome [4]
23 | O=S(=O)(NCc1cn2ccsc2n1)c1cccs1 | inactive | inactive | 0% [at 17.1 µM, percent relative to cAMP agonist control] | inactive | -13.2% [at 30.8 µM] | 3.73% [at 30.8 µM] |  |  |  | 
24 | O=C(CCNC(=O)c1ccc(Br)cc1)Nc1ccccc1N1CCOCC1 | inactive | inactive |  | inactive |  |  | inactive | inactive | inactive | 
25 | O=S(=O)(NCc1ccccc1)c1ccc(S(=O)(=O)N(Cc2cccs2)CC2CCCO2)cc1 (centres undefined) | inactive | inactive |  | inactive |  |  | inactive | inactive | inactive | 
26 | Cc1ccc(S(=O)(=O)N2[C@@H](c3ccc(Cl)cc3)C(C(=O)O)=CC[C@H]2c2ccc(Cl)c(Cl)c2)cc1 | 75.7 µM (active) | inactive |  | 47.8 µM (active) |  |  | inactive | inactive | inactive | 
27 | Nc1ncnc2nc(Sc3ccc(Cl)cc3)[nH]c12 | inactive | inactive |  | inactive |  |  | inactive | inactive | inactive | 
28 | CCOc1c(OC)cccc1C1CC(=O)Nc2cc3c(cc21)OCCO3 (centres undefined) | inactive | inactive |  | inactive |  |  | inactive | inactive | inactive | 
29 | C=CCn1c(O)c(N=NC(=O)CNC(=O)/C=C/c2ccc(OC)cc2)c2ccccc21 | inactive | inactive |  | inactive |  |  | inactive | inactive | inactive | 
30 | Nc1c(C(=O)c2ccccc2)sc2nsc(SCCN3CCOCC3)c12 | inactive | inactive |  | inactive |  |  | inactive | inactive | inactive | 
31 | COc1ccc(OC)c(/C=c2\sc3nc(-c4cccs4)nn3c2=O)c1 | inactive | 89.1 µM (active) |  | inactive |  |  | 100 µM (active) | inactive | inactive | 
32 | N#C/C(=C\c1cn(Cc2ccc(C#N)cc2)c2ccccc12)C(=O)NCc1cccs1 | inactive | inactive | 8.48% [at 17.1 µM, percent relative to cAMP agonist control] | inactive | 7.4% [at 30.8 µM] | 15.9% [at 30.8 µM] |  |  |  | 
33 | CCNC(C(=O)c1c[nH]c2c(CC)cccc12)c1ccccc1 (centres undefined) | inactive | inactive |  | inactive |  |  | inactive | inactive | inactive | 
34 | CCOC(=O)c1cnc2ccccc2c1Nc1cccc(OC)c1 | inactive | inactive |  |  |  |  | inactive | inactive | inactive | inactive [at 12.7 µM]
35 | Cc1cn2c(=O)cc(COc3ccc(C(C)(C)C)cc3)nc2s1 | inactive | inactive |  | inactive |  |  | inactive | inactive | inactive | 
36 | O=C(NCc1ccncc1)C1Cc2c(-c3ccccc3Oc3ccccc3)ccnc2O1 (centres undefined) | inactive | inactive |  | inactive |  |  | inactive | inactive | inactive | 
37 | Cc1ccc(NC(=O)COC(=O)Cn2c(C)csc2=O)c([N+](=O)[O-])c1 | inactive | inactive |  | inactive |  |  | inactive | inactive | inactive | 
38 | COc1ccc(N2CCN(C(=O)COC(=O)COc3cc(C)cc(C)c3)CC2)cc1 | inactive | inactive | 0.676% [at 17.1 µM, percent relative to cAMP agonist control] | inactive | -19.2% [at 30.8 µM] | -0.0753% [at 30.8 µM] |  |  |  | 
39 | Cc1ccc(Cn2c(SCC(=O)N/N=C/c3ccc(C)o3)nc3ccccc32)cc1 | 47.8 µM (active) | inactive |  | inactive |  |  | inactive | inactive | inactive | 
40 | CCOc1cc(/C=N/Nc2ccc(S(=O)(=O)Nc3ccccc3C(=O)O)cc2[N+](=O)[O-])cc(Cl)c1O | 33.8 µM (active) | inactive |  | inactive |  |  | inactive | inactive | inactive | 
41 | C=CCc1cc(/C=C/c2nc(O)c([N+](=O)[O-])c(=O)[nH]2)cc(OC)c1O | 33.8 µM (active) | inactive |  | inactive |  |  | inactive | inactive | inactive | 
42 | CCc1nc2c(OCc3ccc(C(=O)OC)cc3)cccn2c1N(C)C(=O)CC(C)C | inactive | inactive |  | inactive |  |  | inactive | inactive | inactive | 
43 | CCOc1ccccc1C(=O)N(Cc1cccs1)c1ccc(Cl)cc1 | inactive | inactive |  | inactive |  |  | inactive | inactive | inactive | 
44 | CC1(C)CC(=O)C2=C(C1)c1c(ccc3ccccc13)NC2c1cc([N+](=O)[O-])cc([N+](=O)[O-])c1O (centres undefined) | 9.53 µM (active) | inactive |  | 26.9 µM (active) |  |  | inactive | inactive | inactive | 
